Among the data in PubChem BioAssay (EPA / NIEHS) are outcome and AC50 values, retold here.

Active and inactive are the calls of the source. How the source made its calls: active means hit-call score of the fitted dose curve at least 0.9, where 1 is the maximum; inactive means score below 0.9.

Assay [1] can be described thus: ATG_CMV_CIS: Attagene CIS-FACTORIAL HepG2 Assay for human CMV (Internal Marker) (AID 2282928).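 Further: endpoint acts as a background internal control marker rather than a target.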 As to conditions: HepG2 CMV promoter reporter, transcription factor profiling; actives raise or lower the signal. In a few lines: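 Fluorescence intensity of RT-PCR-derived reporter fragments, resolved by capillary electrophoresis, gives the signal. HepG2 liver cells bearing transfected cis-element reporters were treated 24 h; activity in either direction was fit relative to DMSO-treated controls.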

Assay [2] in a line: ATG_ISRE_CIS: Attagene CIS-FACTORIAL HepG2 Assay for human Interferon Regulatory Factor 1 (IRF1) binding to an Interferon-Stimulated Response Element (ISRE) (AID 2282948). As to conditions: HepG2 ISRE cis-reporter (Attagene), mRNA transcription readout; actives raise or lower the signal. Put shortly: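 Signal reflects induction or loss of ISRE-linked reporter mRNA in transiently transfected HepG2 cells after a 24 h treatment, detected by fluorescent RT-PCR fragments on capillary electrophoresis and normalised to DMSO.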

The target of assay [3] is Hepatocyte nuclear factor 6 (Homo sapiens) (UniProt Q9UBC0). Description: ATG_HNF6_CIS: Attagene CIS-FACTORIAL HepG2 Assay for human Hepatocyte Nuclear Factor 6 (HNF6) (AID 2282952). As to conditions: HepG2 Attagene cis-factorial HNF6 reporter transcription; actives raise or lower the signal. In a few lines: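 Using cis-element reporters in HepG2 liver cells, the assay tracks endogenous factor-driven transcription 24 h post-dosing. Signal comes from 6-FAM-labelled, HpaI-digested RT-PCR fragments, with gain or loss scored against DMSO.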

Assay [4] has as its target Heat shock factor protein 1 (Homo sapiens) (UniProt Q00613). Nature of the assay: ATG_HSE_CIS: Attagene CIS-FACTORIAL HepG2 Assay for human Heat Shock Transcription Factor 1 (HSE) (AID 2282953). To be noted: HepG2 HSE cis-reporter, Attagene RNA transcription; actives raise or lower the signal. Put shortly:
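Endogenous transcription factor activity captured via cis-promoter reporter units transfected into HepG2; treatment lasted 24 h. Fluorescence intensity of reporter fragments analysed with bidirectional curve fitting, DMSO baseline.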

Assay [5] is described as follows: ATG_RORE_CIS: Attagene CIS-FACTORIAL HepG2 Assay for human RAR-related Orphan Receptor Element (RORE) (AID 2282959). To be noted: HepG2 Attagene cis-factorial RORE reporter, mRNA; actives raise or lower the signal. In a few lines: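 Transfect HepG2 with MRTUs; treat 24 h; extract RNA; RT with oligo(dT); PCR with reporter-specific primers; 6-FAM primer extension; HpaI digest 2 h at 37 C; capillary electrophoresis. Fit vs DMSO, bidirectional.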

The target in assay [6] is Signal transducer and activator of transcription 3 (Homo sapiens) (UniProt P40763). Nature of the assay: ATG_STAT3_CIS: Attagene CIS-FACTORIAL HepG2 Assay for human Signal Transducer and Activator of Transcription 3 (STAT3) (AID 2282963). As to conditions: HepG2, Attagene cis-factorial STAT3 reporter transcription; actives raise or lower the signal. Put shortly:
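Cis-factorial format: endogenous transcription factors in HepG2 drive transfected reporter units. After 24 h treatment, reporter RNA was reverse-transcribed, amplified, FAM-labelled and HpaI-digested before CE analysis; activity scored in both directions against DMSO.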

Assay [7] is described as follows: ATG_TA_CIS: Attagene CIS-FACTORIAL HepG2 Assay for human TA Basal Promoter (AID 2282964). To be noted: HepG2 Attagene CIS-factorial TA basal promoter reporter; actives raise or lower the signal. In a few lines:
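Fluorescence from labelled RT-PCR reporter fragments, separated by capillary electrophoresis, gives the signal. Cells: HepG2 transiently carrying multiple reporter units, 24 h chemical dosing. Gain or loss relative to DMSO.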

A short description of assay [8]: ATG_TCF_b_cat_CIS: Attagene CIS-FACTORIAL HepG2 Assay for human T-Cell-Factor with beta-catenin (TCF/b-cat) (AID 2282965). As to conditions: HepG2 TCF/beta-catenin cis-reporter transcription, actives raise or lower the signal. In a few lines: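 Endogenous TCF/LEF activity read as reporter transcript level via RT-PCR and capillary electrophoresis fluorescence in transfected HepG2, 24 h exposure; gain or loss of signal fitted against DMSO controls.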

The nature of assay [9]: ATG_TAL_CIS: Attagene CIS-FACTORIAL HepG2 Assay for human TAL Basal Promoter (AID 2282966).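 Further: background control endpoint measuring basal TAL promoter reporter mRNA not a specific factor.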 As to conditions: HepG2 Attagene cis-factorial TAL promoter reporter; actives raise or lower the signal. Put shortly: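 After 24 hours of chemical exposure, transfected HepG2 cells yielded RNA that was converted to 6-FAM-labelled, HpaI-digested reporter fragments for capillary electrophoresis. Values derive from bidirectional fitting against DMSO controls.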

A short description of assay [10]: ATG_TGFb_CIS: Attagene CIS-FACTORIAL HepG2 Assay for human Transforming Growth Factor (TGF) (AID 2282967). To be noted: HepG2 Attagene CIS TGFb reporter, mRNA transcription; actives raise or lower the signal. In a few lines:
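Bidirectional fitting relative to DMSO gave the endpoint. Underlying data: reporter mRNA from HepG2 cells carrying transiently transfected cis-regulated reporter constructs, harvested 24 h after dosing and analyzed by RT-PCR and capillary electrophoresis.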

Assay [11] is described as follows: ATG_VDRE_CIS: Attagene CIS-FACTORIAL HepG2 Assay for human Vitamin D Receptor Element (VDRE) (AID 2282968). To be noted: HepG2 VDRE cis-reporter transcription, actives raise or lower the signal. In a few lines: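 Measures endogenous factor activity through cis-element-driven reporter transcripts in transiently transfected HepG2. Cells are treated 24 h; reporter mRNA is quantified by RT-PCR and capillary electrophoresis; fitting is bidirectional.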

Assay [12] addresses X-box-binding protein 1 (Homo sapiens) (UniProt P17861). Nature of the assay: ATG_Xbp1_CIS: Attagene CIS-FACTORIAL HepG2 Assay for human X-box Binding Protein 1 (XBP1) (AID 2282972). As to conditions: HepG2 XBP1 cis-element reporter, Attagene multiplex; actives raise or lower the signal. Put shortly: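 Human hepatoma HepG2, cis-element reporter system, 24 h treatment; mRNA quantified by RT-PCR/CE fluorescence; fit relative to DMSO.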

The target of assay [13] is Transcriptional activator Myb (Homo sapiens) (UniProt P10242). Nature of the assay: ATG_Myb_CIS: Attagene CIS-FACTORIAL HepG2 Assay for human Myeloblastosis (Myb) Proto-Oncogene Transcription Factor (AID 2282986). To be noted: HepG2 Attagene CIS-FACTORIAL Myb reporter transcription; actives raise or lower the signal. In a few lines: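 Using HepG2 liver cells bearing transiently transfected cis-promoter reporter constructs, the assay measures induction or loss of reporter mRNA after 24 hours of dosing. Detection used fluorescently labeled RT-PCR products separated by capillary electrophoresis.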

Assay [14] has as its target Nuclear respiratory factor 1 (Homo sapiens) (UniProt Q16656). Description: ATG_NRF1_CIS: Attagene CIS-FACTORIAL HepG2 Assay for human Nuclear Respiratory Factor 1 (NRF1) Orphan Gene (AID 2282987). To be noted: HepG2 NRF1 cis-element reporter, Attagene multiplex; actives raise or lower the signal. Put shortly: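 Reporter mRNA induction or loss in HepG2 cells after 24 h dosing; cis-regulated reporter constructs report endogenous transcription-factor activity. Quantified by RT-PCR/capillary electrophoresis fluorescence, DMSO-referenced.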

For assay [15], the target named is Myc proto-oncogene protein (Homo sapiens) (UniProt P01106). Nature of the assay: ATG_Myc_CIS: Attagene CIS-FACTORIAL HepG2 Assay for human Myelocytomatosis (Myc) Proto-Oncogene Transcription Factor (AID 2282990). As to conditions: HepG2, Attagene cis-reporter transcription factor activity; actives raise or lower the signal. In a few lines: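 After 24 h chemical treatment of HepG2 cells carrying multiplexed cis-regulated reporter constructs, reporter transcripts quantified by RT-PCR and capillary electrophoresis of fluorescent fragments. Gain or loss fitted against DMSO baseline.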

A short description of assay [16]: ATG_NRF2_ARE_CIS: Attagene CIS-FACTORIAL HepG2 Assay for human Nuclear Factor Erythroid 2 Related Factor 2 (NFR2) response to Antioxidant Response Elements (ARE) (AID 2282992).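 On AC50: reporter mRNA level measured by RT-PCR and capillary electrophoresis fluorescence.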 To be noted: HepG2 Attagene ARE/NRF2 reporter, transcription factor activity; actives raise or lower the signal. Put shortly:
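Fluorescence intensity of reporter-specific cDNA fragments, separated by capillary electrophoresis, reflects mRNA induction in transfected HepG2 cells at 24 h. Activity is fitted bidirectionally, DMSO serving as baseline.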

Assay [17] can be described thus: ATG_Oct_MLP_CIS: Attagene CIS-FACTORIAL HepG2 Assay for human Octamer-Binding Transcription Factor (Oct) (AID 2282993). As to conditions: HepG2 Attagene cis-factorial Oct reporter, mRNA; actives raise or lower the signal. In a few lines: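 HepG2, transient MRTU transfection, cis promoter elements; 24 h dosing; RT-PCR/CE fluorescence read-out of reporter mRNA; fit both directions vs DMSO.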

The target of assay [18] is Cellular tumor antigen p53 (Homo sapiens) (UniProt P04637). Description: ATG_p53_CIS: Attagene CIS-FACTORIAL HepG2 Assay for human p53 Transcription Factor (AID 2282994). To be noted: HepG2 p53 cis-element reporter, Attagene mRNA; actives raise or lower the signal. Put shortly:
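Transiently transfected HepG2 (multiple cis reporter transcription units); exposure 24 h; reporter RNA via RT-PCR, 6-FAM extension, 2 h HpaI digest at 37 C, CE detection; DMSO baseline.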

The nature of assay [19]: ATG_M_32_CIS: Attagene CIS-FACTORIAL HepG2 Assay for M32 Transcription Factor (Internal Marker) (AID 2282949).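 Further: background control marker of the multiplexed CIS panel rather than a real target.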 As to conditions: HepG2 Attagene cis-factorial M32 reporter, mRNA; actives raise or lower the signal. Put shortly:
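Using DMSO as baseline, bidirectional curve fits were applied to reporter mRNA signals. These came from transiently transfected HepG2 cells exposed for 24 h, with RNA analysed by RT-PCR, FAM primer extension, HpaI digestion and CE.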

The nature of assay [20]: ATG_NF_kB_CIS: Attagene CIS-FACTORIAL HepG2 Assay for human Nuclear Factor Kappa B (NF-kB) (AID 2282991). As to conditions: HepG2 Attagene cis-factorial NF-kB reporter mRNA; actives raise or lower the signal. Put shortly:
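DMSO served as negative control and baseline for bidirectional curve fitting. Transiently transfected HepG2 cells were dosed for 24 h, then reporter transcripts were measured by RT-PCR with capillary electrophoresis detection.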

Chain of Transcriptional activator Myb (Homo sapiens) (P10242 whole entry, looked up): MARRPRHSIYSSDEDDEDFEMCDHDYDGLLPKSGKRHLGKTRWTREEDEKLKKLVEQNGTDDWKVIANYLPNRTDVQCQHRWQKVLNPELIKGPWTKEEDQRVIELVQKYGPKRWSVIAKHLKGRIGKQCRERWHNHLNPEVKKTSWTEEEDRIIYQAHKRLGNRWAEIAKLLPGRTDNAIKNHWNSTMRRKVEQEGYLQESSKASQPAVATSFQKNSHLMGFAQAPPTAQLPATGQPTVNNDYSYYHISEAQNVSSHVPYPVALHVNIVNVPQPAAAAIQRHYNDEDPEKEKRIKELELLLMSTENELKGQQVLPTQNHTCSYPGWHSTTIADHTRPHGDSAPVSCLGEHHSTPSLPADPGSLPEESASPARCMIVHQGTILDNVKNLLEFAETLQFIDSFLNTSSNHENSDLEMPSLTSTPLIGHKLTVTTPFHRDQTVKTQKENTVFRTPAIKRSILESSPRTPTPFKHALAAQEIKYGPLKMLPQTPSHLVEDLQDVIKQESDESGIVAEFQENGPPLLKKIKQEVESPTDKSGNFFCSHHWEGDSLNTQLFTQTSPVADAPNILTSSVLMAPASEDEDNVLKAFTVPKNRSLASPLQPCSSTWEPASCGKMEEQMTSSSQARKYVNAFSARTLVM
Chain of Hepatocyte nuclear factor 6 (Homo sapiens) (Q9UBC0 whole entry, looked up, the tested form may be a part): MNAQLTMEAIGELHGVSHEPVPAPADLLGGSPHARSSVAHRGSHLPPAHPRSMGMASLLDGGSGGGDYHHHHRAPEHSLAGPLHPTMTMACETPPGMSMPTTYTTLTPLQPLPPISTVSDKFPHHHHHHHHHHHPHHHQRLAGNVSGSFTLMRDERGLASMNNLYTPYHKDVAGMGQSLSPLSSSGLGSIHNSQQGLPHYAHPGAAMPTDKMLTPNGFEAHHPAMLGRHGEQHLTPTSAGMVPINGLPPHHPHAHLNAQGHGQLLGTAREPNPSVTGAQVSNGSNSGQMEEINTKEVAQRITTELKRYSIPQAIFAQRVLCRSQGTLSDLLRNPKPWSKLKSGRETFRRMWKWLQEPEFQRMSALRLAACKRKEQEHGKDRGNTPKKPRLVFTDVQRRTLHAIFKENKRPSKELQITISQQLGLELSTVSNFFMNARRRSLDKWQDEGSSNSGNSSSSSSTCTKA
Chain of X-box-binding protein 1 (Homo sapiens) (P17861 whole entry, looked up): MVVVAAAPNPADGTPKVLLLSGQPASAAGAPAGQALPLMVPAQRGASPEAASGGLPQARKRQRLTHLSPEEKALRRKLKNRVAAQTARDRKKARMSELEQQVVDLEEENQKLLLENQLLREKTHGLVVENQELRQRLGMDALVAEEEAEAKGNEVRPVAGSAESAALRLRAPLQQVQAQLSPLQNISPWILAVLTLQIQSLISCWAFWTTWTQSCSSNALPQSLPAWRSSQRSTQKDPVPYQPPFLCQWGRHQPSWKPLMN
Chain of Myc proto-oncogene protein (Homo sapiens) (P01106 whole entry, looked up, the tested form may be a part): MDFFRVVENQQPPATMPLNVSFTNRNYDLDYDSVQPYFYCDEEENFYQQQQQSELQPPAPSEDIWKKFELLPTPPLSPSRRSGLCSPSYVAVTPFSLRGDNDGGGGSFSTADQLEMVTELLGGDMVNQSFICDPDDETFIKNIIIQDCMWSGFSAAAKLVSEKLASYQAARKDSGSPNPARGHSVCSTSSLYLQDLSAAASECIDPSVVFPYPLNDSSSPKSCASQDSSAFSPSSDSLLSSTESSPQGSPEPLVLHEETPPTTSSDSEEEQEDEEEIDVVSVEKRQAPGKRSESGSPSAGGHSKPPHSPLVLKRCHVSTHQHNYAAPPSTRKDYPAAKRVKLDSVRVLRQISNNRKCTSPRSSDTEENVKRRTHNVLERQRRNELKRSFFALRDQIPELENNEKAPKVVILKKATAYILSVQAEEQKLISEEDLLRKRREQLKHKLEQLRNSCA
Chain of Nuclear respiratory factor 1 (Homo sapiens) (Q16656 whole entry, looked up): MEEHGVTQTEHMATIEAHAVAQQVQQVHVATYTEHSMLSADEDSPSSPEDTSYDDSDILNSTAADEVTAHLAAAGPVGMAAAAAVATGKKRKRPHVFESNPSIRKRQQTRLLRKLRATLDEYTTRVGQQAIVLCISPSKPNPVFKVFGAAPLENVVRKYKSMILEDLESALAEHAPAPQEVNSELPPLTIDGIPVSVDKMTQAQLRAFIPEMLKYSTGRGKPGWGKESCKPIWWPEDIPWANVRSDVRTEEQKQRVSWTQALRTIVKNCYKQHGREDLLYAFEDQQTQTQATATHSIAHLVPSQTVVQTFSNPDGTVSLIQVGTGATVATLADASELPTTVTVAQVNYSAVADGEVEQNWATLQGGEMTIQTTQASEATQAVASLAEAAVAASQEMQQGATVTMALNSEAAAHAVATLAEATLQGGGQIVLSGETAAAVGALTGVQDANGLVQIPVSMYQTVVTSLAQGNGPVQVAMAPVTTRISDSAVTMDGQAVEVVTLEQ
Chain of Signal transducer and activator of transcription 3 (Homo sapiens) (P40763 whole entry, looked up): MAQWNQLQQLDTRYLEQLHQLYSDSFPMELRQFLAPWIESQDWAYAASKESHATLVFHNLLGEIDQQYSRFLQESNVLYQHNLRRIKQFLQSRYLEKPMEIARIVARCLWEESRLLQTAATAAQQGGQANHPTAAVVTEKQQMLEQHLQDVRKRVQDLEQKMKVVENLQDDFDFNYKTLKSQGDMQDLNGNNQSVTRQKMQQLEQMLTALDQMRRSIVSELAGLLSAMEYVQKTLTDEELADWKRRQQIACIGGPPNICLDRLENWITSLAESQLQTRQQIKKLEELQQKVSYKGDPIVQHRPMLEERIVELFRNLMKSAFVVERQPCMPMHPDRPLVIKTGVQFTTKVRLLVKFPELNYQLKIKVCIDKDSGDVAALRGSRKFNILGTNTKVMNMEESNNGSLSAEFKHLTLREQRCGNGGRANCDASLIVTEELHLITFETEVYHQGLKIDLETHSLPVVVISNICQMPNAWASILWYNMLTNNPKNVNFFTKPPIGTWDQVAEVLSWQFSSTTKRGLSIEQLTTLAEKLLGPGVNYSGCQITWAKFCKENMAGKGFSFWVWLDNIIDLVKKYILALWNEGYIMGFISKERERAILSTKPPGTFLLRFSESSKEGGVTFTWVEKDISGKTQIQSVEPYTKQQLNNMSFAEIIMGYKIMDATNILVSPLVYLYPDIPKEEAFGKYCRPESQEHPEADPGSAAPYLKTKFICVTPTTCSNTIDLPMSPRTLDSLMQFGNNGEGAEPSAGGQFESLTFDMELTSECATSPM
Chain of Heat shock factor protein 1 (Homo sapiens) (Q00613 whole entry, looked up, the tested form may be a part): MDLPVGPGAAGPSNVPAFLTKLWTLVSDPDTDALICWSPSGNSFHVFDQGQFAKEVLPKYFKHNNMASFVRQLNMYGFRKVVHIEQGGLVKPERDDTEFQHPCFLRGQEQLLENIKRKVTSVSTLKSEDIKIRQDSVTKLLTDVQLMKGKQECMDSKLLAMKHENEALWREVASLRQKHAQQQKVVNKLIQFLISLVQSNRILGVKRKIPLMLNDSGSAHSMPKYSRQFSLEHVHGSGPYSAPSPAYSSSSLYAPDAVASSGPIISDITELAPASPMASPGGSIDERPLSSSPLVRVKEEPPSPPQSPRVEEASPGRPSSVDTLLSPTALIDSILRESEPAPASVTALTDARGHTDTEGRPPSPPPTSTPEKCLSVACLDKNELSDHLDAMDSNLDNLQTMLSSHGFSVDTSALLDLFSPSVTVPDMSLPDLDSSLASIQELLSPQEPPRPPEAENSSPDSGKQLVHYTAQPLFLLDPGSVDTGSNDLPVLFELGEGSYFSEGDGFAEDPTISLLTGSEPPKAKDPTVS
Chain of Cellular tumor antigen p53 (Homo sapiens) (P04637 whole entry, looked up): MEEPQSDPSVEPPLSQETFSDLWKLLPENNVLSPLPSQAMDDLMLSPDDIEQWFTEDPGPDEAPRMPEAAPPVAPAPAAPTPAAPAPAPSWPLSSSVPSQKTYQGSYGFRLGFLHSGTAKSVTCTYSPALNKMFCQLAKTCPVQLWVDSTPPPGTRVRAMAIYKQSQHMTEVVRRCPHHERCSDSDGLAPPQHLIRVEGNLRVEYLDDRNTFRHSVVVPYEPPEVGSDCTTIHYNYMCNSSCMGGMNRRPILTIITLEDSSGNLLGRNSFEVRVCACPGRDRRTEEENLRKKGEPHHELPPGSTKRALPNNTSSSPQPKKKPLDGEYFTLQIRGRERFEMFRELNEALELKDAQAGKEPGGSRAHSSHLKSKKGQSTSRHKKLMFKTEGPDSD

For `BrCBr`, the compound was classed as inactive in assay [1], in assay [2], in [3], in [4], in assay [5] and in assay [6]. Besides, the outcome in assay [7], in assay [8], in assay [9], in assay [10], in [11] and in [12] was inactive. In addition, the result in assay [13], in [14], in assay [15], in assay [16], in assay [17] and in [18] was inactive.
Consider `Cc1cc(C)c(C2=C(OC(=O)CC(C)(C)C)C3(CCCC3)OC2=O)c(C)c1`, for which the compound was called inactive in assay [1], in assay [19], in assay [3], in assay [5], in assay [6] and in [7]. Further, the compound was classed as inactive in [8], in assay [9], in assay [10], in assay [13], in [14] and in assay [20]. Moreover, the AC50 in assay [2] was 168 µM (active); in assay [4] it was 170 µM (active); in assay [12], 104 µM (active); in assay [15], 189 µM (active); in assay [16], 160 µM (active); in assay [17], 128 µM (active).
As for `COC(C)(C)CCC[C@H](C)C/C=C/C(C)=C/C(=O)OC(C)C`, the AC50 in assay [1] is 100 µM (active); in [13] it was 165 µM (active); in assay [16] it was 52.8 µM (active); in [18], 157 µM (active). For the same compound, the compound was classed as inactive in [2], in assay [19], in assay [3], in assay [5], in assay [6] and in assay [7]. Further, the compound was called inactive in assay [8], in assay [9], in assay [10], in [12], in assay [14] and in assay [15]. The compound was classed as inactive in [20] and in [17].
As for `CCCCNP(N)(N)=S`, the result in assay [1], in assay [2], in assay [19], in [3], in assay [4] and in [6] was inactive. Besides, the compound was called inactive in [7], in [8], in assay [9], in [10], in [11] and in assay [12]. Besides, the outcome in assay [13], in assay [14], in [15], in assay [20], in assay [16] and in assay [17] was inactive. In assay [18], the compound was classed as inactive.
On to `CCC(C)(C)O`, for which the outcome in [2], in assay [19], in assay [3], in assay [4], in [5] and in assay [6] was inactive. Further, the outcome in [8], in assay [9], in [10], in assay [11], in [12] and in assay [13] was inactive. In addition, the call in assay [14], in [15], in assay [16] and in [17] was inactive.
As to `CC(C)(C)C(=O)CCl`, the outcome in [2], in assay [19], in [3], in assay [5], in assay [7] and in assay [8] was inactive. For the same compound, the result in [9], in assay [10], in assay [11], in assay [12], in assay [13] and in assay [14] was inactive. For the same compound, the outcome in [15], in assay [20], in [17] and in assay [18] was inactive. In addition, the results for the AC50 in assay [4] and in assay [16] were 157 µM (active) and 21.6 µM (active), respectively.

In general, AC50 refers to the concentration giving half of the maximal activity seen.
